From PubChem BioAssay AID463173 (ICCB-Longwood Screening Facility, Harvard Medical School, 2010)
The whole screen tested about 52,000 compounds, of which about 4,300 (8.3%) were called active. The sample holds actives, similar compounds and a random draw of the others, so the mix is not that of the screen. Rule as the data show it: active = survival mostly below about 52% (no sharp cut-off); inactive = mostly above about 56%.

test system: DeltatarO mutant; test: S. aureus survival, RN4220 and DeltatarO strains – OD600, teichoic acid synthesis inhibitors, primary screen (AID 463173); details: S. aureus RN4220 wild type/DeltatarO growth, OD600, 18 h, stronger effect = lower value, screened at 18.75 µg/mL (by protocol)

Compound | survival
Cc1c(-c2nsc(NC(=O)c3cccc(Cl)c3)n2)nnn1-c1ccccc1C(F)(F)F | -4% (active)
Cc1ccc(C)c(OCCn2c(CCNC(=O)C3CCCCC3)nc3ccccc32)c1 | 59% (inactive)
O=C(Nc1cc(-c2nc3ccccc3o2)ccc1Cl)c1cccc2c(Cl)cccc12 | 56% (inactive)
COc1ccc(N2CCN(CCN3CCCCC3)CC2)cc1 | 83% (inactive)
Cc1ccc(N2CC(NC(=O)CCc3ccccc3)CC2=O)cc1C (stereo not drawn) | 101% (inactive)
COc1ccc(-c2cc(C(F)(F)F)nc(NCc3ccc(Cl)cc3)n2)cc1 | 3% (active)
CC1CCCCN1CCCNC(=O)c1cc(Sc2ccc(Cl)cc2)nc2ccccc12 (stereo not drawn) | 94% (inactive)
O=S(=O)(Nc1nc2n(n1)C(c1ccc(F)cc1)C=C(c1ccccc1)N2)c1ccc(Cl)cc1 (stereo not drawn) | 10% (active)
Cc1ccc(S(=O)(=O)C(CNC(=O)c2ccc(F)c(F)c2)c2ccco2)cc1 (stereo not drawn) | -5% (active)
O=C(CN1CCC(n2nnc3ccccc32)CC1)N(C1CCCCC1)C1CCCCC1 | 100% (inactive)
CCOc1ccc(CCNC(=O)c2csc3c2CCCCC3)cc1 | 73% (inactive)
Cc1cc(N2CCN(C)CC2)nc2ccc(NC(=O)Nc3ccccc3Br)cc12 | 84% (inactive)
Cc1noc(-c2ccc(NC(C)c3ccccc3)c([N+](=O)[O-])c2)n1 (stereo not drawn) | 70% (inactive)
CCc1ccc(NC(=O)Cn2c(=O)n(-c3cc(C)cc(C)c3)c(=O)c3oc4ccccc4c32)cc1 | 73% (inactive)
O=C1N(c2ccccc2)C(=O)N(c2ccccc2)C2c3ccccc3C=CN12 (stereo not drawn) | 100% (inactive)
COc1cc(OC)c(NC(=O)COc2ccccc2-c2nnc(-c3ccccc3)o2)cc1Cl | 95% (inactive)
Cc1ccc2nc(CSc3nnc(NC(=O)c4ccc(C(C)(C)C)cc4)s3)cc(=O)n2c1 | 81% (inactive)
O=C(Nc1ccc2nsnc2c1)C1CC1 | 89% (inactive)
C=C(C)CSc1nc(-c2ccccc2)cc(-c2ccc(OC)cc2)c1C#N | 57% (inactive)
Cc1cccc(-c2noc(-c3ccccc3OCC(=O)Nc3ccc([N+](=O)[O-])cc3)n2)c1 | 50% (inactive)
Cc1ccc(C)c(CN2C(=O)C(=O)c3ccccc32)c1 | 92% (inactive)
CCc1ccc(OCc2nc(-c3ccc(OC)c(OC)c3)no2)c(Br)c1 | 33% (active)
CCC(C)OC(=O)/C(C#N)=C\c1ccc(-c2cccc(C(F)(F)F)c2)o1 (stereo not drawn) | 64% (inactive)
CC1CCc2c(sc3ncnc(NCCOCCO)c23)C1 (stereo not drawn) | 98% (inactive)

Compound | survival
COc1ccccc1N(CC(=O)NC1CCCCC1)C(=O)c1csnn1 | 96% (inactive)
CCOC(=O)c1ccccc1NC(=O)CCOc1ccccc1 | 22% (active)
CCOC(=O)Cc1ccc(NC(=O)NCc2cccn2Cc2ccccc2)cc1 | -4% (active)
O=C(NCc1ccccc1Cl)c1ccc(Nc2nc3ccccc3n3nnnc23)cc1 | 84% (inactive)
CCOc1ccc(Oc2nc(NCC(C)C)nc(N3CCOCC3)n2)nn1 | 79% (inactive)
CCC(C(=O)NCc1ccccc1OC)n1nc(C)n2c(cc3occc32)c1=O (stereo not drawn) | 80% (inactive)
CC(=O)c1cccc(Nc2nc(-c3ccccc3Cl)nc3ccccc23)c1 | 38% (active)
COc1ccc(-n2c(=O)c3c4c(sc3n3c(SCCC(C)C)nnc23)COC(C(C)C)C4)cc1 (stereo not drawn) | 59% (inactive)
Cc1cc(Cl)ccc1OCC(=O)N1CCC(c2nc3ccccc3o2)CC1 | 54% (inactive)
CCOc1ccc(-c2nonc2NC(=O)c2ccco2)cc1 | 79% (inactive)
Cc1ccc(C)c(NC(=O)Cn2cc(S(=O)(=O)N3CCCC3)c(S(=O)(=O)N3CCCC3)c2)c1 | 94% (inactive)
COc1ccc(NS(=O)(=O)c2c(C)nc3scc(C)n3c2=O)cc1 | 90% (inactive)
Cc1ccc2c(Sc3ccc(Cl)cc3)c(C(=O)N3CCC(C)CC3)[nH]c2c1 | 69% (inactive)
COc1ccc(NC(=O)Cn2cc(C(=O)C3CCCCC3)c3ccccc32)cc1 | 71% (inactive)
CCOC(=O)c1ccc(NC(=O)CCCc2nc(-c3ccccc3Cl)no2)cc1 | 36% (active)
COc1ccc(-c2noc(-c3ccc(C)cc3Cl)n2)cc1OC | 136% (inactive)
CCOc1ccc(CNC(=O)CSc2c3c(nc4ccc(Cl)cc24)CCCC3)cc1 | 70% (inactive)
O=C(c1ccco1)n1nc(-c2ccccc2)nc1NCc1ccccc1Cl | 96% (inactive)
COc1ccc(CCNc2nc(-c3ccc(C)cc3)cc(C(F)F)n2)cc1OC | 87% (inactive)
Cc1ccc2nc(-c3ccc(C)c(NC(=O)CSc4ccc(Cl)cc4)c3)oc2c1 | 85% (inactive)
O=C(COc1ccccc1[N+](=O)[O-])Nc1ccc(-c2nc3ccccc3s2)cc1 | 63% (inactive)
Cc1cc(C)nc(NC(=O)COc2ccc(Br)cc2)n1 | 84% (inactive)
CCS(=O)(=O)N1CCc2cc(C(=O)Nc3cc(C(F)(F)F)ccc3Cl)ccc21 | 48% (inactive)
COc1ccc(-c2cc(C(F)(F)F)n3nc(C(=O)Nc4cc(C(F)(F)F)ccc4Cl)cc3n2)cc1OC | 152% (inactive)

Compound | survival
COc1ccc(N(C(=O)c2ccc(C(C)(C)C)cc2)S(=O)(=O)c2ccc(Cl)cc2)cc1 | 81% (inactive)
CCOC(=O)c1c(C)[nH]c(CCC(=O)NCCCN2CCN(c3ccccc3F)CC2)c1C | 83% (inactive)
CCOc1ccc(NC(=O)C2CCN(S(=O)(=O)c3ccc4c(c3)oc(=O)n4C)CC2)cc1 | 91% (inactive)
CCCC(=O)Oc1ccc2ccc(=O)oc2c1 | 89% (inactive)
COc1ccc(CC(=O)N2N=C(c3ccncc3)CC2(O)C(F)(F)F)cc1 (stereo not drawn) | 104% (inactive)
COCCCN1C(=O)c2[nH]nc(-c3ccccc3O)c2C1c1ccc(OCc2ccccc2)cc1 (stereo not drawn) | 8% (active)
COc1cc(OC)cc(C(=O)Nc2c(C(=O)Nc3ccc(F)cc3)oc3ccccc23)c1 | 62% (inactive)
COc1ccccc1CNC(=O)CN1C(=O)COc2ccc(S(=O)(=O)N3CCC(C)CC3)cc21 | 76% (inactive)
CC1CN(C(=O)CCC(=O)NCc2ccc(F)cc2)c2cc(Cl)ccc2O1 (stereo not drawn) | 80% (inactive)
Cc1oc2ncnc(N3CCOCC3)c2c1C(=O)Nc1ccc(Br)cc1F | 135% (inactive)
Cc1ccccc1Cn1c(=O)n(CCCCC(=O)NCc2ccccc2Cl)c(=O)c2ccccc21 | 93% (inactive)
COc1ccc(-c2cc(C(F)F)n3ncc(C(=O)Nc4cc(OC)ccc4OC)c3n2)cc1 | 51% (active)
CC1CCCCN1CCCNC(=O)Cn1ncc2c([nH]c3ccccc32)c1=O (stereo not drawn) | 124% (inactive)
Cc1cccc(NC(=O)c2oc3ccc(S(=O)(=O)N4CCCCC4)cc3c2C)c1C | 71% (inactive)
Cc1ncc(COC(=O)C(C)C)c2cc(C(=O)Nc3ccccc3C(F)(F)F)c(=O)oc12 | 134% (inactive)
O=C(CSc1cn(CCNC(=O)c2ccccc2F)c2ccccc12)Nc1ccccc1F | 80% (inactive)
Cc1ccccc1NC(=O)c1c(C)oc2ccc(O)c(CN3CCCC3)c12 | 80% (inactive)
Cc1ccc(CNC(=O)c2cc3c(s2)-c2c(C)cccc2OC3)cc1 | 68% (inactive)
CCCCN1CC(c2nc3ccccc3n2CCCCOc2cc(C)ccc2C)CC1=O (stereo not drawn) | 15% (active)
Cc1ccccc1-c1nc(SCC(=O)NCc2ccco2)c2c(=O)n(C)c(=O)n(C)c2n1 | 71% (inactive)
COc1ccc(-c2cc(C(F)(F)F)nc(SCCC(=O)Nc3ccccc3F)n2)cc1 | 77% (inactive)
Cc1cccc(CNC(=O)c2ccc3oc(=O)n(Cc4ccccc4)c3c2)c1 | 76% (inactive)
COc1ccc(CNC(=O)CCc2c(C)nn(-c3ccc(N4CCCC4)nn3)c2C)c(OC)c1 | 75% (inactive)
CCc1ccc(-n2c(=O)c3c4c(sc3n(CC(=O)c3ccc(Cl)cc3)c2=O)CCC4)cc1 | 142% (inactive)

Compound | survival
Brc1ccc(-c2nc3ccccn3c2Nc2ccc3c(c2)OCCO3)o1 | 85% (inactive)
CCOc1ccc(-c2nnn(CC(=O)NC3CCCCC3)n2)cc1 | 75% (inactive)
Cc1cccc(C2NC(=O)c3c(sc4c3CCN(C)C4)N2)c1O (stereo not drawn) | 125% (inactive)
Cc1nc2nc(NC(=O)C(C)(C)C)[nH]n2c(=O)c1Cc1ccccc1 | 112% (inactive)
Cc1ccc(C(=O)Nc2cccc(C(=O)OCc3cc(=O)n4nc(C5CC5)sc4n3)c2)cc1 | 81% (inactive)
COc1cccc(CNC(=O)Cn2c(=O)n3nc(-c4cccc(F)c4)nc3c3ccccc32)c1 | 77% (inactive)
Cc1ccc(-c2nc3c(cnn3-c3ccccc3)c(=O)n2-c2cccc(Cl)c2)cc1 | 33% (active)
Cc1ccccc1CN1c2ccccc2-c2nc(SCC(=O)NCCc3ccccc3)ncc2S1(=O)=O | 66% (inactive)
COC(=O)CN1C(C(=O)c2ccccc2)=C(OC(=O)c2ccc(F)cc2)c2ccccc2S1(=O)=O | 56% (inactive)
Cc1nnc(NC(=O)CSc2nccn2Cc2ccc(F)cc2)s1 | 0% (active)
CCOC(=O)c1ccccc1NC(=O)N(C)CCc1c(C)nn(CC)c1C | 78% (inactive)
O=C(Cn1nc(-c2ccccc2)c2cnc3ccccc3c21)Nc1ccccc1 | 76% (inactive)
CCc1ccc(CNc2ncc(-c3cccc(OC)c3)n2C)cc1 | 8% (active)
Cc1cc(C)cc(NC(=O)CSc2nc(-c3ccccc3)nn2C(=O)c2ccco2)c1 | 110% (inactive)
CCc1ccccc1NC(=O)CCC(=O)N1CC(C)Oc2ccc(C)cc21 (stereo not drawn) | 62% (inactive)
Cc1cc(C)c(NC(=O)C2CCN(c3nn4c(=O)cc(C)nc4s3)CC2)c(C)c1 | 103% (inactive)
CCOC(=O)c1cnc2c(ccc3ccccc32)c1Nc1ccccc1OC | 28% (active)
COc1ccc(-c2onc(C)c2C)cc1S(=O)(=O)NCC1CCN(Cc2cc(C)ccc2C)CC1 | 100% (inactive)
COc1ccc(Cn2c(CNC(=O)Cc3cccc([N+](=O)[O-])c3)nc3cccnc32)cc1 | -5% (active)
Cc1cccc(NC(=O)c2sc(-n3nc(C)c(CCC(C)C)c3C)nc2C)c1C | 62% (inactive)
CCOC(=O)c1c(NC(=O)/C=C/c2ccc(OCC)c(OC)c2)sc2c1CCC2 | 56% (inactive)
